Only some compounds are listed: those with a hit (about 9% of all), similar ones and a draw of the others.
PLK1 PBD block: qHTS for Inhibitors of PLK1-PDB (polo-like kinase 1 - polo-box domain): Primary Screen | Serine/threonine-protein kinase PLK1 (Homo sapiens), P53350 | Plk1 PBD binding of FITC phosphopeptide, fluorescence polarization | Potency, µM, for the others: max response, negative = inhibition, usual class: inhibitors | 360,000 compounds, 2.8% hits | AID 720504, 2013; further: series mostly up to about 57 µM; on the % scale 0 is the no-effect control and ±100 the full control effect; nearly all actives have a fitted effect of over 65% in size
BAZ2B block: qHTS Assay for Inhibitors of BAZ2B. Bromodomain adjacent to zinc finger domain protein 2B (Homo sapiens), Q9UIF8. AlphaScreen BAZ2B-H3K14Ac peptide displacement. Potency, µM (doses to about 114 µM), for inactives: at the top dose activity change, negative = inhibition, hits mostly inhibitors. 360,000 compounds, 4.4% hits. AID 504333, 2011; further: on the % scale 0 is the no-effect control and ±100 the full control effect; nearly all actives have a fitted effect of over 60% in size
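BAZ2B (50 nM) with biotin-H3(5-23)K14Ac peptide (50 nM) in PBS pH 7.4, 0.01% Tween-20, preformed 30 min, then compound 30 min at room temperature; top concentration 110uM. AlphaScreen streptavidin donor/nickel chelate acceptor beads (10 ug/mL final), 20 min dark, signal read.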
HP1b binding inh: HTS for Inhibitors of HP1-beta Chromodomain Interactions with Methylated Histone Tails | AID 540317, 2011 | Potency, µM (top dose mostly 114 µM), for the others: at the highest dose activity change, negative = inhibition, usual class: inhibitors | AlphaScreen HP1-beta / biotin-H3K9me3 peptide binding | 390,000 compounds, 0.56% hits | Chromobox protein homolog 1 (Homo sapiens), P83916; further: nearly all actives have a fitted effect of over 70% in size
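Compound inhibition of the preformed complex between 50 nM HP1-beta and 50 nM biotinylated H3K9me3 peptide was read by AlphaScreen. Buffer was PBS pH 7.4 with 0.01% Tween-20. Incubations ran 30 min at room temperature, with 10 ug/mL donor/acceptor beads.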
JMJD2A Tudor inh: qHTS Assay for Inhibitors of JMJD2A-Tudor Domain; Potency, µM (series often up to 114 µM), inactives show at the highest dose activity change, negative = inhibition, hits mostly inhibitors; AlphaScreen JMJD2A-Tudor / H3K4me3 peptide binding; 390,000 compounds, 4.4% hits; further: on the % scale 0 is the no-effect control and ±100 the full control effect; nearly all actives have a fitted effect of over 50% in size
G9a inh: qHTS Assay for Inhibitors of Histone Lysine Methyltransferase G9a; AID 504332, 2011; 350,000 compounds, 8.8% hits; G9a H3K9 monomethylation, AlphaScreen, 2 h; Histone-lysine N-methyltransferase EHMT2 (Homo sapiens), Q96KQ7; Potency, µM (titrated, usually from 102 µM), for the others: top-dose activity, negative = inhibition, usual class: inhibitors; further: on the % scale 0 is the no-effect control and ±100 the full control effect; nearly all actives have a fitted effect of over 75% in size
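Signal arises when biotinylated H3K9 peptide, once monomethylated, bridges streptavidin donor and antibody-captured acceptor beads. Enzyme at 20 nM was preincubated 15 min with test compounds; peptide 500 nM and SAM 20 uM then reacted for 2 h.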
ALOX12 inh: Primary qHTS assay for inhibitors of human arachidonate 12S-lipoxygenase (ALOX12): Round 2; purified 12hLO, xylenol orange hydroperoxide absorbance; Potency, µM (doses to about 108 µM), without a hit: at the top dose activity change, negative = inhibition, usual class: inhibitors; 580,000 compounds, 1.1% hits; AID 1671190, 2021; further: on the % scale 0 is the no-effect control and ±100 the full control effect
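Hydroperoxide product was detected by ferrous iron/xylenol orange as the 573 to 405 nm absorbance ratio. Arachidonic acid at 40 uM (final) was turned over for 30 min at room temperature by 150 nM human 12hLO, pH 7.0 Hepes buffer, after 15 min compound preincubation.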
Active calls of the source: *; i = inactive; ? = inconclusive; . = no result given; [ ] = remark or other dose. The call rests on the fitted dose curve; in most records, active means well fitted curve in the direction sought with a large enough effect; inconclusive means small, poorly fitted or top-dose-only effect, or another doubt; inactive means no such curve, though single readings can be large; an effect the other way counts as inactive or inconclusive. Potency means the concentration at half of the fitted maximal effect.

SMILES | PLK1 PBD block | BAZ2B block | HP1b binding inh | JMJD2A Tudor inh | G9a inh | ALOX12 inh
C=CCNC(=O)COC(=O)c1ccc(C)c(NC(=O)c2ccco2)c1 | -18% | -16% | 26% | 6% | -18% | 1%
CCC(C)c1ccc(NC(=O)CCn2cnc3c2c(=O)n(C)c(=O)n3C)cc1 (stereo not given) | . | . | . | . | . | 38%
Cc1c(NC(=S)N/N=C/c2cc([N+](=O)[O-])ccc2O)c(=O)n(-c2ccccc2)n1C | -12% | 5.6µM* | 26% | 28µM* | 56µM* | ?
CCOc1ccccc1N1CCN(C(=S)NCc2ccccc2)CC1 | -12% | -13% | 7% | -16% | -47% | 12%
CC(C)(Oc1ccc([C@@H]2CC2(Cl)Cl)cc1)C(=O)O | . | . | . | . | 26%[21.5 µM] | .
CCCCCC(=O)N1C[C@@H](O)[C@H](n2cc(-c3ccc(F)cc3)nn2)C[C@@H]1c1ccc(Cl)cc1 | 1% | . | . | . | . | 10µM*
COC(=O)[C@@]1(Cc2ccc(F)cc2)[C@H]2c3cc(C(=O)N(C)C)n(Cc4ccc(OC)c(OC)c4)c3C[C@H]2CN1C(=O)c1ccccc1 | -23% | ? | -14% | ? | 50µM* | -13%
COc1cccc(C(=O)N[C@@H](Cc2cccnc2)C(=O)N2CCC[C@H]2C(=O)NCCc2ccccc2Cl)c1 | . | . | . | . | . | -23%
CO/C([O-])=N/c1c[n+](-c2ccc(C)cc2)no1 | -13% | 7% | 32% | -23% | 20µM* | ?
O=C(c1ccc(S(=O)(=O)N2CCC(c3nc4ccccc4[nH]3)CC2)cc1)N1CCOCC1 | -6% | ? | -12% | 28µM* | 7.9µM* | 5.6µM*
CCOC(=O)C1=C(c2ccccc2)Nc2ncnn2C1c1cccc(OC)c1OC (stereo not given) | 1% | 4% | 11% | -11% | ? | 0%
CCOC(=O)C1CCCN(Cc2nc(N)nc(Nc3ccccc3)n2)C1 (stereo not given) | -4% | 35µM* | 34% | 56µM* | 0%[12.7 µM] | 3%
Cc1cc(C)c2nc(-c3ccccn3)cc(C(=O)n3cccn3)c2c1 | -15% | -6% | 45% | -17% | -10%[59 µM] | 4%
COc1ccc(CNC(=O)CNC(C)c2ccc(F)cc2)cc1 (stereo not given) | 4% | 56µM* | 45µM* | 20µM* | 14% | 0%
COc1ccc(-c2coc3c(C(=O)NCCc4ccccc4)cccc23)c(C)c1 | 4% | . | . | . | . | -1%
Cc1ccccc1NS(=O)(=O)c1cc(C(=O)NCc2ccco2)ccc1C | -8% | -27% | 11% | -18% | -11%[12.7 µM] | -6%
CCN(CC)S(=O)(=O)c1ccc(/C(O)=C(\C#N)c2nc3ccccc3n2C)cc1 | -10% | 0% | 19% | -12% | 41%[59 µM] | 9%
O=C(c1cc2ccccc2o1)N1CCN(Cc2nc3ccccc3s2)CC1 | -1% | . | . | . | . | 18µM*
Cc1ccc(NC(=S)N/N=C2/CCCCc3ccccc32)cc1 | -26% | ? | -20% | ? | ? | 32µM*
COc1ccccc1-n1c(N)c(C(N)=O)sc1=S | 19µM* | -1% | -13% | -14% | -9%[0.0925 µM] | -23%
O=C(Nc1ncccc1O)c1ccc(Oc2ccccc2)cc1 | 30µM* | -1% | -7% | ? | 5% | -28%
COCC(=O)Nc1cc(OC)cc(OC)c1 | -4% | 5% | 48% | -1% | 8%[59 µM] | 16%
O=C(Nc1ccc(NC(=O)C2CC2)cn1)c1ccccc1Cl | 24µM* | -5% | -13% | -13%[11.4 µM] | 15%[59 µM] | 2%
CSc1ncccc1C(=O)OCC(=O)NCCC1=CCCCC1 | 2% | 6% | 31% | -10% | 2% | -17%
CC(C)c1ccc(NC2CCCN(C(=O)c3cc(C(C)C)nc(N)n3)C2)cc1 (stereo not given) | 27µM* | -24% | -9% | ? | ? | 8%
SMILES | PLK1 PBD block | BAZ2B block | HP1b binding inh | JMJD2A Tudor inh | G9a inh | ALOX12 inh
O=C(O)C1=NN(c2ccccc2)C(=O)C1 | -2% | ? | ? | 56µM* | 50µM* | ?
O=C(Nc1cc([N+](=O)[O-])ccc1O)c1cccc(NC(=O)c2ccco2)c1 | -18% | -35% | 27% | -30% | -17% | 0%
O=S(=O)(Nc1cccnc1Cl)c1ccc(F)cc1 | -3% | -14% | 28% | -2% | 7% | -13%
Cc1ccc2oc3c(c(=O)c2c1)C(c1ccc(F)cc1)N(CCCN1CCOCC1)C3=O (stereo not given) | . | -3% | . | . | 45µM* | .
CCOc1cccc(-c2cc(C(=O)O)c3ccc(C)c(C)c3n2)c1 | . | . | . | . | . | 40µM*
Cc1nnc(N/N=C/C(C)c2ccccc2)[nH]c1=O (stereo not given) | 3% | -25% | 28% | 0.89µM* | ? | 0%
Cc1cc(SCC(=O)c2ccc(Cl)cc2)nc(=O)[nH]1 | 24µM* | -27% | -18% | ? | ? | 20µM*
O=C1Cc2c(-c3ccc4ccccc4c3)n[nH]c2CN1CCc1ccncc1 | . | . | . | . | . | 75%[176 µM]
O=C(O)c1cc(NN=Nc2cccc([N+](=O)[O-])c2)cc([N+](=O)[O-])c1 | -15% | ? | 8% | -25% | ? | -11%
CCOC(=O)CCCNC(=O)COC(=O)[C@@H]1CCCN1S(=O)(=O)c1ccc(Cl)cc1 | -19% | 23% | 40% | 7%[57.1 µM] | 50µM* | ?
C/C(CC12CC3CC(CC(C3)C1)C2)=N\O | . | . | . | . | . | -3%
O=C1C2CC=C(Cl)CC2C(=O)N1c1ncn[nH]1 (stereo not given) | -16% | 56µM* | 39% | 89µM* | ? | ?
CCC(=O)N1N=C(c2ccc(NS(=O)(=O)c3ccc(C)cc3)cc2)CC1c1ccco1 (stereo not given) | 0% | . | 23% | -29% | . | ?
O=C(CCS(=O)(=O)Cc1ccccc1)Nc1nncs1 | -16% | 3% | 10% | -1% | 45µM* | -8%
CN(Cc1ccccc1)C(=O)C1CCN(S(=O)(=O)c2cccc3nsnc23)CC1 | 3.4µM* | -21% | 1% | 14µM* | 0%[59 µM] | -3%
COc1ccc(NC(=O)c2c(N)c(C(=O)c3ccc(OC)cc3)n3ccccc23)cc1 | . | -2% | 14% | -21% | -3%[59 µM] | ?
CC1Cc2nc(SCC(=O)Nc3nccs3)n(C)c(=O)c2S1 (stereo not given) | -23% | -7% | 58% | -15% | ? | -3%
COCCCNC(=O)C[C@H]1C[C@H](C(=O)N2CCOCC2)[C@@]2(CCC3CCCC3)c3[nH]c4cc(-c5ccco5)ccc4c3CCN2C1=O | -7% | . | ? | 79µM* | . | ?

Assay outcomes deposited in PubChem by National Center for Advancing Translational Sciences (NCATS).
